Experimental data as given in PMC11006913.
Positions count from the first letter of the chain named.

Assays:
Assay in all cases: PBM; 200 nM protein, PBS
Settings in all cases: dsDNA, one strand shown
HOXB4 [1] = target: HOXB4 (Homo sapiens, UniProt P17483 148-234)
HOXB4 [2] = target: HOXB4 (Homo sapiens, UniProt P17483 148-234, V174I)
VAX1 [3] = target: VAX1 (Homo sapiens, UniProt Q5SQQ9 86-172)
VAX1 [4] = target: VAX1 (Homo sapiens, UniProt Q5SQQ9 86-172, T142I)
VAX1 [5] = target: VAX1 (Homo sapiens, UniProt Q5SQQ9 86-172, K157R)
VENTX [6] = target: T1, VENTX (Homo sapiens, UniProt O95231 78-163, R121Q)
T1 sequence: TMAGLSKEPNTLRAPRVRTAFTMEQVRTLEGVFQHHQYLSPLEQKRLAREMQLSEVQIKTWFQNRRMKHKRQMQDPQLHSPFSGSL

HOXA4 [7] = target: HOXA4 (Homo sapiens, UniProt Q00056 201-287, W262R)
VENTX [8] = target: T2, VENTX (Homo sapiens, UniProt O95231 78-163)
T2 sequence: T1 sequence with Q44R

HOXA7 [9] = target: HOXA7 (Homo sapiens, UniProt P31268 116-202)
VENTX [10] = target: T3, VENTX (Homo sapiens, UniProt O95231 78-163, Y115F)
T3 sequence: T1 sequence with Y38F, Q44R

HOXB6 [11] = target: HOXB6 (Homo sapiens, UniProt P17509 132-218, K202E)
HOXA2 [12] = target: HOXA2 (Homo sapiens, UniProt O43364 129-215, R185T)
HOXA4 [13] = target: HOXA4 (Homo sapiens, UniProt Q00056 201-287, R217L)
HOXA2 [14] = target: HOXA2 (Homo sapiens, UniProt O43364 129-215, R185K)
HOXA4 [15] = target: HOXA4 (Homo sapiens, UniProt Q00056 201-287)
HOXA2 [16] = target: HOXA2 (Homo sapiens, UniProt O43364 129-215, Y150S)
HOXA7 [17] = target: HOXA7 (Homo sapiens, UniProt P31268 116-202, W177C)
HOXA4 [18] = target: HOXA4 (Homo sapiens, UniProt Q00056 201-287, W262F)
HOXA2 [19] = target: HOXA2 (Homo sapiens, UniProt O43364 129-215)
HOXB6 [20] = target: HOXB6 (Homo sapiens, UniProt P17509 132-218)
Chain of HOXB6 (Homo sapiens, UniProt P17509 132-218) (P17509 132-218): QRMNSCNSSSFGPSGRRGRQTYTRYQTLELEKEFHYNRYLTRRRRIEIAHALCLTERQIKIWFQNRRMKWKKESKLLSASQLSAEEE

Chain of HOXA4 (Homo sapiens, UniProt Q00056 201-287) (Q00056 201-287): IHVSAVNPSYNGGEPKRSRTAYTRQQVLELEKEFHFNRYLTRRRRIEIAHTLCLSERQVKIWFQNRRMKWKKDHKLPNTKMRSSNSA
Chain of HOXA2 (Homo sapiens, UniProt O43364 129-215, R185K) (O43364 129-215 R185K): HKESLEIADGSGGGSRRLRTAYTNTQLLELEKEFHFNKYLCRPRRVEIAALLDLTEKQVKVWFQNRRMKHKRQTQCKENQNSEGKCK
Chain of HOXA2 (Homo sapiens, UniProt O43364 129-215, Y150S) (O43364 129-215 Y150S): as the sequence (O43364 129-215 R185K) above, with Y22S, K57R counted along it
Chain of HOXB4 (Homo sapiens, UniProt P17483 148-234) (P17483 148-234): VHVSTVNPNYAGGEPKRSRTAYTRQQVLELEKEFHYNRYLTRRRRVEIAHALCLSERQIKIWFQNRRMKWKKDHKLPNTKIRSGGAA
Chain of HOXA4 (Homo sapiens, UniProt Q00056 201-287, W262R) (Q00056 201-287 W262R): as the sequence (Q00056 201-287) above, with W62R counted along it
Chain of VAX1 (Homo sapiens, UniProt Q5SQQ9 86-172, T142I) (Q5SQQ9 86-172 T142I): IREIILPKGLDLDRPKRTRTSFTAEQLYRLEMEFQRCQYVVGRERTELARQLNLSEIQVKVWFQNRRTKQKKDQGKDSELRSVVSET
Chain of HOXB4 (Homo sapiens, UniProt P17483 148-234, V174I) (P17483 148-234 V174I): as the sequence (P17483 148-234) above, with V27I counted along it
Chain of HOXA7 (Homo sapiens, UniProt P31268 116-202) (P31268 116-202): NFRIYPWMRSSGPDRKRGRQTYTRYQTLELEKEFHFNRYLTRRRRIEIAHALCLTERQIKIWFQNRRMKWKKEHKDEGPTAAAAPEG
Chain of HOXA4 (Homo sapiens, UniProt Q00056 201-287, R217L) (Q00056 201-287 R217L): as the sequence (Q00056 201-287) above, with R17L counted along it
Chain of VAX1 (Homo sapiens, UniProt Q5SQQ9 86-172, K157R) (Q5SQQ9 86-172 K157R): as the sequence (Q5SQQ9 86-172 T142I) above, with I57T, K72R counted along it
Chain of HOXA7 (Homo sapiens, UniProt P31268 116-202, W177C) (P31268 116-202 W177C): as the sequence (P31268 116-202) above, with W62C counted along it
Chain of HOXA2 (Homo sapiens, UniProt O43364 129-215) (O43364 129-215): as the sequence (O43364 129-215 R185K) above, with K57R counted along it
Chain of HOXA2 (Homo sapiens, UniProt O43364 129-215, R185T) (O43364 129-215 R185T): as the sequence (O43364 129-215 R185K) above, with K57T counted along it
Chain of VAX1 (Homo sapiens, UniProt Q5SQQ9 86-172) (Q5SQQ9 86-172): as the sequence (Q5SQQ9 86-172 T142I) above, with I57T counted along it
Chain of HOXB6 (Homo sapiens, UniProt P17509 132-218, K202E) (P17509 132-218 K202E): as the sequence (P17509 132-218) above, with K71E counted along it
Chain of HOXA4 (Homo sapiens, UniProt Q00056 201-287, W262F) (Q00056 201-287 W262F): as the sequence (Q00056 201-287) above, with W62F counted along it

Sequence	binding signal (HOXB4 [1])	binding signal (HOXB4 [2])	binding signal (VAX1 [3])	binding signal (VAX1 [4])	binding signal (VAX1 [5])	binding signal (VENTX [6])	binding signal (HOXA4 [7])	binding signal (VENTX [8])	binding signal (HOXA7 [9])	binding signal (VENTX [10])	binding signal (HOXB6 [11])	binding signal (HOXA2 [12])	binding signal (HOXA4 [13])	binding signal (HOXA2 [14])	binding signal (HOXA4 [15])	binding signal (HOXA2 [16])	binding signal (HOXA7 [17])	binding signal (HOXA4 [18])	binding signal (HOXA2 [19])	binding signal (HOXB6 [20])
GGAGCTCC	7.69 upbm affinity estimate (log intensity, higher = more binding, comparable within an allelic series)	7.37 upbm affinity estimate (log intensity, higher = more binding, comparable within an allelic series)	7.36 upbm affinity estimate (log intensity, higher = more binding, comparable within an allelic series)	7.59 upbm affinity estimate (log intensity, higher = more binding, comparable within an allelic series)	7.58 upbm affinity estimate (log intensity, higher = more binding, comparable within an allelic series)	–	–	–	–	–	–	–	–	–	–	–	–	–	–	–
GTTAATGA	13.3 upbm affinity estimate (log intensity, higher = more binding, comparable within an allelic series)	14 upbm affinity estimate (log intensity, higher = more binding, comparable within an allelic series)	13.5 upbm affinity estimate (log intensity, higher = more binding, comparable within an allelic series)	13.4 upbm affinity estimate (log intensity, higher = more binding, comparable within an allelic series)	13.3 upbm affinity estimate (log intensity, higher = more binding, comparable within an allelic series)	11.9 upbm affinity estimate (log intensity, higher = more binding, comparable within an allelic series)	10.7 upbm affinity estimate (log intensity, higher = more binding, comparable within an allelic series)	12.6 upbm affinity estimate (log intensity, higher = more binding, comparable within an allelic series)	11.3 upbm affinity estimate (log intensity, higher = more binding, comparable within an allelic series)	11.9 upbm affinity estimate (log intensity, higher = more binding, comparable within an allelic series)	9.94 upbm affinity estimate (log intensity, higher = more binding, comparable within an allelic series)	13.1 upbm affinity estimate (log intensity, higher = more binding, comparable within an allelic series)	12.7 upbm affinity estimate (log intensity, higher = more binding, comparable within an allelic series)	13.5 upbm affinity estimate (log intensity, higher = more binding, comparable within an allelic series)	14.1 upbm affinity estimate (log intensity, higher = more binding, comparable within an allelic series)	10.9 upbm affinity estimate (log intensity, higher = more binding, comparable within an allelic series)	8.79 upbm affinity estimate (log intensity, higher = more binding, comparable within an allelic series)	12.3 upbm affinity estimate (log intensity, higher = more binding, comparable within an allelic series)	12.8 upbm affinity estimate (log intensity, higher = more binding, comparable within an allelic series)	11.8 upbm affinity estimate (log intensity, higher = more binding, comparable within an allelic series)
ACTAATGA	13.4 upbm affinity estimate (log intensity, higher = more binding, comparable within an allelic series)	14 upbm affinity estimate (log intensity, higher = more binding, comparable within an allelic series)	13.5 upbm affinity estimate (log intensity, higher = more binding, comparable within an allelic series)	13.3 upbm affinity estimate (log intensity, higher = more binding, comparable within an allelic series)	13.3 upbm affinity estimate (log intensity, higher = more binding, comparable within an allelic series)	12.1 upbm affinity estimate (log intensity, higher = more binding, comparable within an allelic series)	10.8 upbm affinity estimate (log intensity, higher = more binding, comparable within an allelic series)	12.7 upbm affinity estimate (log intensity, higher = more binding, comparable within an allelic series)	–	12 upbm affinity estimate (log intensity, higher = more binding, comparable within an allelic series)	–	13.3 upbm affinity estimate (log intensity, higher = more binding, comparable within an allelic series)	12.2 upbm affinity estimate (log intensity, higher = more binding, comparable within an allelic series)	13.6 upbm affinity estimate (log intensity, higher = more binding, comparable within an allelic series)	14.1 upbm affinity estimate (log intensity, higher = more binding, comparable within an allelic series)	10.9 upbm affinity estimate (log intensity, higher = more binding, comparable within an allelic series)	–	12.3 upbm affinity estimate (log intensity, higher = more binding, comparable within an allelic series)	12.9 upbm affinity estimate (log intensity, higher = more binding, comparable within an allelic series)	–
CCATTAAG	13 upbm affinity estimate (log intensity, higher = more binding, comparable within an allelic series)	13.6 upbm affinity estimate (log intensity, higher = more binding, comparable within an allelic series)	–	–	–	11.8 upbm affinity estimate (log intensity, higher = more binding, comparable within an allelic series)	10.5 upbm affinity estimate (log intensity, higher = more binding, comparable within an allelic series)	12.3 upbm affinity estimate (log intensity, higher = more binding, comparable within an allelic series)	11.6 upbm affinity estimate (log intensity, higher = more binding, comparable within an allelic series)	11.5 upbm affinity estimate (log intensity, higher = more binding, comparable within an allelic series)	9.89 upbm affinity estimate (log intensity, higher = more binding, comparable within an allelic series)	–	11.8 upbm affinity estimate (log intensity, higher = more binding, comparable within an allelic series)	–	13.7 upbm affinity estimate (log intensity, higher = more binding, comparable within an allelic series)	–	8.82 upbm affinity estimate (log intensity, higher = more binding, comparable within an allelic series)	11.3 upbm affinity estimate (log intensity, higher = more binding, comparable within an allelic series)	–	12 upbm affinity estimate (log intensity, higher = more binding, comparable within an allelic series)
ATCATTAG	13.5 upbm affinity estimate (log intensity, higher = more binding, comparable within an allelic series)	14.2 upbm affinity estimate (log intensity, higher = more binding, comparable within an allelic series)	13.2 upbm affinity estimate (log intensity, higher = more binding, comparable within an allelic series)	13.1 upbm affinity estimate (log intensity, higher = more binding, comparable within an allelic series)	13.1 upbm affinity estimate (log intensity, higher = more binding, comparable within an allelic series)	11.7 upbm affinity estimate (log intensity, higher = more binding, comparable within an allelic series)	10.6 upbm affinity estimate (log intensity, higher = more binding, comparable within an allelic series)	12.5 upbm affinity estimate (log intensity, higher = more binding, comparable within an allelic series)	–	11.8 upbm affinity estimate (log intensity, higher = more binding, comparable within an allelic series)	–	12.9 upbm affinity estimate (log intensity, higher = more binding, comparable within an allelic series)	12.3 upbm affinity estimate (log intensity, higher = more binding, comparable within an allelic series)	13.6 upbm affinity estimate (log intensity, higher = more binding, comparable within an allelic series)	14.1 upbm affinity estimate (log intensity, higher = more binding, comparable within an allelic series)	10.9 upbm affinity estimate (log intensity, higher = more binding, comparable within an allelic series)	–	12 upbm affinity estimate (log intensity, higher = more binding, comparable within an allelic series)	12.7 upbm affinity estimate (log intensity, higher = more binding, comparable within an allelic series)	–
ATCATTAA	13.5 upbm affinity estimate (log intensity, higher = more binding, comparable within an allelic series)	14.2 upbm affinity estimate (log intensity, higher = more binding, comparable within an allelic series)	13.2 upbm affinity estimate (log intensity, higher = more binding, comparable within an allelic series)	13.2 upbm affinity estimate (log intensity, higher = more binding, comparable within an allelic series)	13 upbm affinity estimate (log intensity, higher = more binding, comparable within an allelic series)	11.7 upbm affinity estimate (log intensity, higher = more binding, comparable within an allelic series)	10.9 upbm affinity estimate (log intensity, higher = more binding, comparable within an allelic series)	–	11.7 upbm affinity estimate (log intensity, higher = more binding, comparable within an allelic series)	11.7 upbm affinity estimate (log intensity, higher = more binding, comparable within an allelic series)	10.2 upbm affinity estimate (log intensity, higher = more binding, comparable within an allelic series)	13 upbm affinity estimate (log intensity, higher = more binding, comparable within an allelic series)	12.9 upbm affinity estimate (log intensity, higher = more binding, comparable within an allelic series)	13.5 upbm affinity estimate (log intensity, higher = more binding, comparable within an allelic series)	14.2 upbm affinity estimate (log intensity, higher = more binding, comparable within an allelic series)	10.9 upbm affinity estimate (log intensity, higher = more binding, comparable within an allelic series)	8.9 upbm affinity estimate (log intensity, higher = more binding, comparable within an allelic series)	12.5 upbm affinity estimate (log intensity, higher = more binding, comparable within an allelic series)	12.7 upbm affinity estimate (log intensity, higher = more binding, comparable within an allelic series)	12 upbm affinity estimate (log intensity, higher = more binding, comparable within an allelic series)
GGCCCCCA	7.76 upbm affinity estimate (log intensity, higher = more binding, comparable within an allelic series)	7.77 upbm affinity estimate (log intensity, higher = more binding, comparable within an allelic series)	–	–	–	–	9.68 upbm affinity estimate (log intensity, higher = more binding, comparable within an allelic series)	–	–	–	–	–	9.68 upbm affinity estimate (log intensity, higher = more binding, comparable within an allelic series)	–	9.71 upbm affinity estimate (log intensity, higher = more binding, comparable within an allelic series)	–	–	9.82 upbm affinity estimate (log intensity, higher = more binding, comparable within an allelic series)	–	–
